Bioassay records: PubChem BioAssay, University of Kansas High Throughput Screening Laboratory
Pf apPOL inh = Pf-apPOL inhibitors, biochemical, fluorescence. Plasmodium falciparum apicoplast DNA polymerase (apPOL). Recombinant Pf-apPOL, molecular beacon fluorescence, 1.5 h. inhibition, % at 10 µM. 0.25% of 210,000 active. AID 1794808, 2022
mHTT-CaM PPI inh = mutant huntingtin-calmodulin interaction inhibitors – biochemical, AlphaScreen, primary screen; AlphaScreen His-mHTT/GST-CaM binding, luminescence; inhibition, % at 15 µM; 3.6% of 190,000 active; AID 1671202, 2021;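 note: 0% = both proteins with DMSO and 100% = one protein alone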
* hit, by the source's call; . = no result shown. A selection: hits, their analogues and other compounds. The true share with any hit is near 3.5%. Cut-off read from the data, not from the text of the source: active = inhibition above about 50%; inactive = the rest.

SMILES | Pf apPOL inh | mHTT-CaM PPI inh
Cc1cc(C)cc(NC(=O)CCc2cccc3[nH]ccc23)c1 | 1 | 8
COc1ccccc1NC(=O)c1ccc(SC)cc1OC | 5 | -15
COc1ccc(N2CCC(CNS(=O)(=O)c3cccc(Cl)c3)C2)cc1 (stereo unspecified) | 2 | 84*
N#CC1=C(N)SC(N)=C(C#N)C1c1cccc(Cl)c1 | 4 | 74*
c1ccc(C2C3=C(CCCC3)Nc3nc4ccccc4n32)cc1 (stereo unspecified) | 0 | 100*
CCC1(C)CC(CCNCc2ccc(OC)c(OC)c2)(c2ccccc2OC)CCO1 (stereo unspecified) | -11 | 12
O=c1c2scc(-c3cccc(F)c3)c2ncn1Cc1ccc(Br)cc1 | -1 | -16
O=C(Cc1nc(-c2ccccc2)n[nH]1)Nc1ccc(Cl)cc1 | -1 | -6
O=C(CSc1nccn1-c1cccc(Cl)c1)Nc1ccccc1F | 4 | 32
Clc1ccc(C2CC(c3cccc(Br)c3)Nc3nnnn32)cc1 (stereo unspecified) | -4 | 44
CCN1c2cc(C)ccc2-n2cccc2C12CCN(C(=O)Nc1ccccc1F)CC2 | -3 | 31
O=C1N=C(N2CCOCC2)S/C1=C\C1=Cc2ccccc2OC1 | . | 45
COc1ccc(OCCOc2ccccc2OC(C)C)cc1 | -3 | -14
COc1ccc2nc(NC(=O)Cn3c(-c4ccccc4F)nc4ccccc4c3=O)sc2c1 | -8 | 100*
N#CC1=C(N)Oc2cc(O)ccc2C1c1ccc(Cl)c(Cl)c1 (stereo unspecified) | -6 | 100*
CCC1(c2cccc(OC)c2)CCCCC1=NO (stereo unspecified) | 0 | .
CC1(C(=O)O)NC(c2ccc(O)cc2O)C2C(=O)N(c3ccc(Br)cc3)C(=O)C21 (stereo unspecified) | 0 | -3
Cc1ccc(C)c(Cc2c(C)nc(C)nc2N2CCN(C(=O)C3CCOC3)CC2)c1 (stereo unspecified) | 3 | 38
COCC(C)NC(=O)C(c1ccccc1)c1ccccc1 (stereo unspecified) | -9 | -9
Cn1nc(C(=O)NCc2ccc(Cl)cc2)c2c1CCN(C(=O)C1CCCC1)C2 | -10 | 92*
O=C(COc1ccccc1)NC(c1ccc([N+](=O)[O-])cc1)c1cc(Cl)c2cccnc2c1O (stereo unspecified) | -8 | 32
COc1ccccc1N1CCN(CC(O)COc2ccc(Cl)c(C)c2)CC1 (stereo unspecified) | 2 | 99*
O=C(NC1CC1)c1ccc(OCC2CCN(C(=O)Cc3ccc(F)cc3)CC2)cc1 | -4 | 14
CCCN1CCN(c2ncc3c(n2)CCN(Cc2cccc(Br)c2)C3)CC1 | -6 | 45
O=C(O)CCC(C(=O)O)N1C(=O)C(=Cc2ccco2)SC1=S (stereo unspecified) | 41 | 1
SMILES | Pf apPOL inh | mHTT-CaM PPI inh
Cc1onc(-c2ccccc2Cl)c1C(=O)Nc1cccc2ccc(-n3ccnc3)nc12 | 6 | 43
O=C(Nc1ccc(Br)cc1)/C(=C1\Nc2ccc([N+](=O)[O-])cc2N1)[N+](=O)[O-] | 52* | 16
O=C(NCC1(c2ccccc2)CCCOCC1)c1ccc(C(F)(F)F)cc1 (stereo unspecified) | 1 | 3
Cc1ccccc1CNC(=O)CN(c1ccccc1C)S(C)(=O)=O | -11 | -7
CCOC(=O)C(C#N)=NNc1c(C#N)csc1C(=O)OC | 18 | .
CCOc1ccccc1NS(=O)(=O)c1ccc2[nH]c3c(c2c1)CCCC3 | -3 | 26
COc1ccc(CN[C@H]2CCC23CCCCC3)cc1OC | -5 | -13
CC(=O)Nc1ccc(S(=O)(=O)N2CCCn3nc(-c4cccc(Cl)c4)cc3C2)cc1 | -12 | 12
CCSc1ccc(Cc2nnc(NC(=O)c3ccc(S(=O)(=O)N(C)C)cc3)o2)cc1 | -253 | 61*
CC1=NOC(=O)/C1=C/c1ccc(N2CCOCC2)cc1 | 5 | 16
O=C(NCc1ccccc1)N1CCC2(CC1)Nc1ccccc1-n1cccc12 | -2 | 71*
O=C(Nc1nnc(COc2ccccc2)o1)c1cc(Cl)sc1Cl | -257 | 56*
Cc1ncsc1CN1CCC(O)(c2ccccc2)C(N(C)C)C1 (stereo unspecified) | -4 | 7
O=C(C=NNc1ccccc1)Nc1ccccc1C(=O)O | 88* | .
Cc1ccc(N=C2C(=O)Nc3ccccc32)c(C)c1 | -4 | 13
Cc1ccc(NC(=O)C2(N(Cc3ccccc3)C(=O)Cc3nc(N)n[nH]3)CCCCC2)cc1 | 1 | 38
N#Cc1ccc(NC(=O)CN2CCC(c3nc(-c4cccc(F)c4)no3)CC2)cc1 | -5 | -5
O=C(Nc1ccc2ncnc(N3CCCCC3)c2c1)c1ccccc1F | 2 | 55*
COc1c(S(=O)(=O)N2CCN(c3ccccc3F)CC2)ccc(Cl)c1Cl | 0 | -20
Cc1c(C(=O)N(Cc2ccccc2)C(C)C)oc2ccc(S(=O)(=O)N3CCCC3)cc12 | -13 | 13
COc1cc2nc(-c3ccc(C)c([N+](=O)[O-])c3)oc(=O)c2cc1OC | -7 | -2
COc1cccc(C(Nc2cc(C)ccn2)c2ccc3cccnc3c2O)c1 (stereo unspecified) | 0 | 99*
CC(=O)Nc1ccc(NC(=O)c2cc(-c3ccc(Br)s3)nc3ccccc23)cc1 | -5 | 4
Cn1cnnc1SCC(=O)c1cccs1 | 98* | -5
Oc1c(C(Nc2ccccn2)c2ccccc2Br)ccc2cccnc12 (stereo unspecified) | -1 | 99*
SMILES | Pf apPOL inh | mHTT-CaM PPI inh
O=c1[nH]c(=O)n(-c2ccccc2F)c(O)c1C=C1C=Nc2ccc(Br)cc21 | 5 | 100*
CC(C)(C)OC(=O)NCCNC(=O)c1ccc(OC(F)(F)F)cc1 | -5 | .
CCCN1C(=O)S/C(=C/c2cn(CC(=O)N3CCOCC3)c3ccccc23)C1=O | -2 | 19
Cc1ccc2nc(C3CN(C(=O)c4cc(-c5cccs5)[nH]n4)C3)[nH]c2c1 | -4 | 53*
O=C(NC1CCCC1)c1ccc(-c2ccc(F)cc2)nc1 | -2 | 0
CC(=O)Nc1ccc(-c2noc(C3CCN(C(=O)c4cc5ccccc5[nH]4)CC3)n2)cc1 | 3 | 98*
CC(Oc1ccccc1)C(=O)N1CCc2c(c(C(=O)NCc3ccccc3)nn2C)C1 (stereo unspecified) | -7 | 55*
CCCCOc1ccc(N2C(=O)CC(N3CCSCC3)C2=O)cc1 (stereo unspecified) | -6 | 4
O=C(Cn1cnc2ccccc2c1=O)NCCO | -3 | -6
COc1ccccc1N1CCN(S(=O)(=O)c2ccc(OC)c([N+](=O)[O-])c2)CC1 | -5 | 14
Cc1ccc(C)c(Cc2c(C)nc3c(C(=O)NC4CC4)cnn3c2C)c1 | -6 | 53*
Cc1ccccc1-c1nc(C2CCN(C(=O)c3ccc(F)c(Cl)c3)CC2)no1 | 2 | 94*
Cc1ccc(NC(=O)COc2ccc(Br)cc2)cc1 | 80* | -16
Nc1nnc(SCC(=O)Nc2ccc3c(c2)OCO3)s1 | -10 | .
